Abeta yeast res: restores growth of yeast expressing A-beta42 peptide | Potency, µM (doses to about 46.1 µM), usual class: activators | 410,000 compounds, 0.063% hits | yeast expressing A-beta42, growth rescue, OD600, 48 h; response scale: 0% DMSO, 100% iron-clioquinol control; further: nearly all actives have a fitted effect of over 55% in size
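Yeast growth medium received pinned compounds, then yeast cells expressing toxic A-beta were added; plates incubated at 30 C for 48 hr. Growth read as absorbance at 600 nm, normalized to DMSO and equimolar FeCl3 plus clioquinol controls.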
aSyn rescue: rescues yeast growth from alpha-synuclein toxicity | Potency, µM (top dose mostly 46.1 µM), without a hit: at the top dose growth rescue (activation), usual class: activators | Yeast expressing alpha-synuclein, growth rescue, BacTiter-Glo, 24 h | 370,000 compounds, 0.14% hits | AID 652106; further: % of control where 0% means no effect; nearly all actives have a fitted effect of over 65% in size
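Screening used galactose-induced yeast with toxic alpha-synuclein levels, exposed to compound for 24 hr at 30 deg C. Cell growth, read with BacTiter-Glo luminescence, gave the measured signal.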
PTAP TSG101 blk: blocks PTAP/TSG101 interaction to inhibit HIV-1 budding | 340,000 tested, under 10 active | Fluorescence polarization, FITC-PTAP peptide / Tsg101 binding | Q99816 | Potency, µM (series often up to 115 µM), for inactives: at the highest dose activity change, negative = inhibition, usual class: inhibitors; active means well fitted inhibition curve with a large enough effect in the main read-out, with a control signal flat, not every such curve was filed as active; inconclusive means small, poorly fitted or top-dose-only effect, or effect the other way, or a change in a side signal; inactive means no such curve, though single readings can be large or run the other way; further: % of control where 0% means no effect
Target sequence (Q99816 whole entry, looked up): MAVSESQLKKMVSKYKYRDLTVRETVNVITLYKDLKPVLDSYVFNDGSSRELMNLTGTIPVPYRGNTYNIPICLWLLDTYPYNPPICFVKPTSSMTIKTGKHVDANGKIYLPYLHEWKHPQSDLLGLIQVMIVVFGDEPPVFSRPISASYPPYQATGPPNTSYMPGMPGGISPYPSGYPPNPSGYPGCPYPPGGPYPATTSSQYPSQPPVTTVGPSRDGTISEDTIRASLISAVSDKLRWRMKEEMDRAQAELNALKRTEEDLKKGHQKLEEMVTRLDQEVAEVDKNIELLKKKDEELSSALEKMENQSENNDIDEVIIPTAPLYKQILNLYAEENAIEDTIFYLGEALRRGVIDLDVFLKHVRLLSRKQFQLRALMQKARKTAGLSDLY
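Steps: Tsg101 binding domain dispensed (10 uM final), compounds pinned in DMSO, FITC-labeled PTAP-motif peptide added (50 nM final); after 20 min binding at room temperature, polarization measured.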
TDP43 rescue: rescues yeast growth from TDP-43 toxicity | TDP-43 expressing yeast growth rescue, BacTiter-Glo, 24 h | Potency, µM (series often up to 46.1 µM), without a hit: top-dose growth rescue (activation), most hits filed as activators | 410,000 compounds, 1.8% hits; further: % of control where 0% means no effect; nearly all actives have a fitted effect of over 50% in size
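In this qHTS, compounds that restore growth of yeast expressing TDP-43 appear as activators. Cells (OD600=0.02, galactose medium, raffinose-pregrown) are incubated with compound 24 hr at 30 deg C and growth is quantified by BacTiter-Glo.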
FUS yeast rescue: suppressors of FUS proteinopathy in yeast; AID 1347120; Potency, µM (highest dose often 76.6 µM), actives largely listed as activators; 390,000 compounds, 0.24% hits; S. cerevisiae FUS-expressing, growth rescue, OD600, 24 h;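 further: plate controls were DMSO vehicle for no effect and reference control for full effect; nearly all actives have a fitted effect of over 55% in size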
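Toxicity suppression screen in FUS-yeast. Cells induced with 2% galactose, starting OD 0.005, treated 24hr at 30C with compounds at multiple final concentrations; growth by OD600.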
* marks the source's active call; other numbers are inactive results; i = inactive; u = inconclusive; x = no result given; [ ] = another dose, or the depositor's remark. An excerpt weighted towards active compounds, which were near 2.1% of everything screened. Unless noted, the call rests on the fitted dose curve; in most records, active means well fitted curve in the direction sought with a large enough effect; inconclusive means small, poorly fitted or top-dose-only effect, or another doubt; inactive means no such curve, though single readings can be large; an effect the other way counts as inactive or inconclusive. Potency means the concentration at half of the fitted maximal effect.

SMILES | Abeta yeast res | aSyn rescue | PTAP TSG101 blk | TDP43 rescue | FUS yeast rescue
CCSc1nc(N)nc(-c2cccs2)c1C#N | i | -17.7% | -1.7% | 22.4µM* | i
Cc1ccc(-c2nc(S(=O)(=O)c3ccc(Cl)cc3)c(N3CCCCC3)o2)cc1 | i | x | x | -11.2% | i
CCOC(=O)c1ccccc1NC(=O)COC(=O)c1cc([N+](=O)[O-])ccc1N1CCOCC1 | i | 4.2% | -0.1% | 17.8µM* | i
Nc1nonc1-n1nnc(C(=O)N/N=C/c2ccc(O)cc2)c1COc1ccc(F)cc1 | i | -18.4% | 0.6% | -28.9% | i
O=C(c1cc(-c2ccncc2)nc2ccccc12)N1CCN(c2ccccc2O)CC1 | i | -19.6% | -6.9% | -14.3% | 17.8µM*
Oc1ccc(/C=N/Nc2nccnc2Cl)c(O)c1 | i | 11.2µM* | 0.7% | 13.7% | x
COCCCNC(=O)C(C)n1c2ccccc2c2cnn(C)c(=O)c21 (centres undefined) | i | x | x | 18.3% | i
Cc1cccc(C(=O)NC(=S)NNC(=O)c2ccccc2Cl)c1 | u | 10µM* | 0.8% | -39.8% | x
Cc1cc(C(=O)NNC(=S)NC(=O)/C=C/c2ccccc2Cl)n[nH]1 | i | 8.6% | -3.8% | 10.2% | 12.6µM*
O=C(c1ccc(Cl)cc1)N1CCN(C(=O)c2ccco2)CC1 | i | 2.5% | -0.6% | -4.3% | i
CC(=O)C1=CCC(c2cccs2)N(S(=O)(=O)c2ccc(C)cc2)C1 (centres undefined) | i | 2.2% | x | 21.9% | i
O=C(COc1ccc2c(c1)CCC2)NCc1ccccc1 | i | 8.6% | -0.3% | 11.2µM* | x
COc1ccc(CCNC(=O)CCN2C(=O)COc3ccc(C)cc32)cc1OC | i | 0.7% | -3.8% | 8.91µM* | u
CC1=NNC(=O)C1CC(=O)N/N=C/C(Br)=C/c1ccccc1 (centres undefined) | i | 12.5% | -0.9% | 14.1µM* | i
COc1ccc(CC(=O)N2CCN(C(=O)c3ccc4nc(C)n(C5CCCC5)c4c3)CC2)cc1 | x | x | x | x | i
Fc1ccc(Br)cc1SCCc1ccncc1 | i | -3.8% | -0.1% | 11.2µM* | i
O=C1Nc2ccccc2-n2nnnc2C1N1CCN(CCN2CCOCC2)CC1 (centres undefined) | i | 4.0% | x | 20.6% | i
CCNC(=O)CN(c1ccccc1)S(=O)(=O)c1ccc(Cl)cc1 | i | 0.9% | 1.8% | -16.5% | i
O=C(Cn1nc(-c2ccccc2)ccc1=O)NCc1ccc(F)cc1Cl | i | x | x | 25.5% | i
NS(=O)(=O)c1ccc(Nc2nc(-c3ccc(O)cc3O)cs2)cc1 | i | -9.9% | 0.6% | 3.8% | x
COc1cc(-c2nnc(COc3ccc4ccccc4c3)o2)cc(OC)c1OC | i | 6.3% | 0.9% | 28.2µM* | x
CCS(=O)(=O)N1Cc2ccccc2CC1C(=O)Nc1nnc(SCc2c(Cl)cccc2Cl)s1 (centres undefined) | i | 3.6% | -2.3% | 18.4% | x
COc1ccc(-c2cc(C(=O)Nc3ccc(S(=O)(=O)Nc4ncccn4)cc3)c3ccccc3n2)cc1 | i | -10.2% | -1.2% | -1.2% | i
CCCN(CC1CC1)C(=O)CN1C(=O)C2CCCCN2C(=O)c2ccccc21 (centres undefined) | x | x | x | x | i
Cc1ccc(CNC(=O)COC(=O)Cn2nc(C)c([N+](=O)[O-])c2C)cc1 | i | 3.8% | 0.7% | -3.5%[0.397 µM] | i
COc1cc(OC)c(NC(=O)Nc2cccc(OCc3cc(=O)n4ccccc4n3)c2)cc1Cl | i | x | x | 24.3% | i
Cc1cc(Br)c(NC(=O)COC(=O)C2CCCCC2)c(Br)c1 | i | -0.3% | 0.7% | 15.8µM* | i
COc1ccc(-c2ccc(CCC(=O)O)o2)cc1 | i | u | 0.0% | 10µM* | u
CCc1nnc(NC(=O)[C@@H](NC(=O)c2ccc(OC)cc2)C(C)C)s1 | i | 2.6% | -1.1% | -7.8% | i
Cc1c(C=O)c2ccccn2c1C(=O)c1ccccc1 | i | 17.8µM* | 0.0% | u | i
